According to the supplement of paper PMC10105736:
Unmarked numbers belong to inactive results.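 Rule for the calls: active = MAPPIT score above the 99th percentile of random reference set scores in the same batch; inactive = at or below it.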

Key:
Test in all cases: MAPPIT interaction score (arbitrary units); higher = stronger binary interaction signal, active = hit call of the paper
[1] = biological target: cpa; conditions: MAPPIT configuration: N-N; pair source set: Lit-BM-16
[2] = biological target: dgt4; conditions: MAPPIT configuration: N-N; pair source set: Lit-BM-16
[3] = biological target: dimm; conditions: MAPPIT configuration: N-N; pair source set: DPIM
[4] = biological target: dnd; conditions: MAPPIT configuration: N-N; pair source set: screen_2
[5] = biological target: dre4; conditions: MAPPIT configuration: N-N; pair source set: Lit-BM-16
[6] = biological target: e(y)2; conditions: MAPPIT configuration: N-N; pair source set: screen_2
[7] = biological target: eIF3f1; conditions: MAPPIT configuration: N-N; pair source set: Lit-BM-16
[8] = biological target: emb; conditions: MAPPIT configuration: N-N; pair source set: Lit-BM-16
[9] = biological target: flw; conditions: pair source set: Lit-BM-16
[10] = biological target: fon; conditions: MAPPIT configuration: N-N; pair source set: Finley_Y2H
[11] = biological target: fwe; conditions: MAPPIT configuration: N-C; pair source set: screen_4
[12] = biological target: fz; conditions: MAPPIT configuration: N-C; pair source set: Lit-BM-16
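Note: HEK293T cells with Epo stimulation, STAT-responsive firefly luciferase reporter, fold induction versus unstimulated cells divided by the larger fold induction of two negative controls lacking either bait or prey.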

B1: cpb (protein)
chain: MSEMQMDCALDLMRRLPPQQIEKNLIDLIDLAPDLCEDLLSSVDQPLKIAKDKEHGKDYLLCDYNRDGDSYRSPWSNSYYPPLEDGQMPSERLRKLEIEANYAFDQYREMYYEGGVSSVYLWDLDHGFAAVILIKKAGDGSKMIRGCWDSIHVVEVQEKTTGRTAHYKLTSTAMLWLQTNKQGSGTMNLGGSLTRQQEQDANVSESSPHIANIGKMVEEMENKIRNTLNEIYFGKTKDIVNGLRSTQSLADQRQQAAMKQDLAAAILRRNVKPESN
MAPPIT interaction score [1]: 3.35 (active)

B2: dgt6 (protein)
chain: MDRTIIAPWKAEEKEQSEKLHRKLQGLALVHPLPDELRKLIAWDMFLKPNQVAFVHVMHYLFRLLDPAEFKRRFFWPITDKKSEANFRSSTVEYLKHLNEKHQLHWANIKSYLVVMPGGMRFINFLLEFVGFVIQELIKQREKSLGLEAGTPNVSAKVMARQNAVMKEYASSYVVNLEENTALLRDKTQKIRRLMADLSADMGVPEEQLADDGFLDEFEATAALGVERVITQPTERKFDLEASLCGLKEAIDLFQVKQAENNQSKEAVEKALRGMRVLFDCDAVTEGDFYDPLGASKMDALLNGFNRISGTIAEQLDANDHYNESNAFVTTDLQALRVELSQSEVQLNNLLKKLNEPSKKDKGSANASGSARVQTLQPATPRFESVISSKFVSTPPIRIDMGGGGGRNAPVRLALQDDFNGKQFDALSNSLLAPAPPRSARKLKALDQSTGIDLNGTLNRSKINDPMQMLRTIHKNTSKVKAAPQANLSSLGSKWKQMQASFGFDEAPVPGAAVISPQTSPTDPSDPFTPLSGSECTRIERIPRTSENNTSLIAKSAAVIKVLEVSRNVLNLSTSPSGRLDALVPHTESHQQDVAPRLQLNDRTINDSLQLDPDFNIENDKNAFNVSHKFDFDQIGGEDDLQNISDSVLKDIIF
MAPPIT interaction score [2]: 4.71 (active)

B3: Lsm12a (protein)
chain: MAAAAASAVNAVNDCFSIGSTVVCTTCFNEEVEGEVLAFDHNTKMLILKCRSKSTEELSDIYAMNLSLCSNVQVIKECNGNFDDPQKLNLEQVKMRLRKTVERRQDYLKSKNADVSPEAQELYRAIAKQYGYNEVSWQGLNIQILNEVTISPPYRVDNVVSSSNNETSCNYIKRIIKQFFNTRPSPVPESGAAASTSSPSVSPTSSSLASGSPVPAN
MAPPIT interaction score [3]: -0.17

B4: PrBP (protein)
chain: MGSDDQSAGDRIQKGFQINYMILRDADSGKIIWQENKDFSAPDQEHEARVPVKILDMRAVSREINFSTIESMENFRLDQKVLFKGRIMEEWFFEMGFVGANTTNTWQSTIEAAPESQMMPAKVLNGNVTIQTSFYDNETLITKSVVRLYYI
MAPPIT interaction score [4]: 4.87 (active)

B5: Ssrp (protein)
chain: MTDSLEYNDINAEVRGVLCSGRLKMTEQNIIFKNTKTGKVEQISAEDIDLINSQKFVGTWGLRVFTKGGVLHRFTGFRDSEHEKLGKFIKAAYSQEMVEKEMCVKGWNWGTARFMGSVLSFDKESKTIFEVPLSHVSQCVTGKNEVTLEFHQNDDAPVGLLEMRFHIPAVESAEEDPVDKFHQNVMSKASVISASGESIAIFREIQILTPRGRYDIKIFSTFFQLHGKTFDYKIPMDSVLRLFMLPHKDSRQMFFVLSLDPPIKQGQTRYHYLVLLFAPDEETTIELPFSEAELRDKYEGKLEKEISGPVYEVMGKVMKVLIGRKITGPGNFIGHSGTAAVGCSFKAAAGYLYPLERGFIYIHKPPLHIRFEEISSVNFARSGGSTRSFDFEVTLKNGTVHIFSSIEKEEYAKLFDYITQKKLHVSNMGKDKSGYKDVDFGDSDNENEPDAYLARLKAEAREKEEDDDDGDSDEESTDEDFKPNENESDVAEEYDSNVESDSDDDSDASGGGGDSDGAKKKKEKKSEKKEKKEKKHKEKERTKKPSKKKKDSGKPKRATTAFMLWLNDTRESIKRENPGIKVTEIAKKGGEMWKELKDKSKWEDAAAKDKQRYHDEMRNYKPEAGGDSDNEKGGKSSKKRKTEPSPSKKANTSGSGFKSKEYISDDDSTSSDDEKDNEPAKKKSKPPSDGDAKKKKAKSESEPEESEEDSNASDEDEEDEASD
MAPPIT interaction score [5]: 0.764

B6: Mul1 (protein)
chain: MEFLHESVALGVDLLILGLCAREYVHYKRTAKVLKAAPQYNIDGDLKSVVERQRDKKIPYAVIRGTVTPIGVPLRSSLVPSVSGVLQIVKLHEHRVTRGFAGFWTEQHKLLHESANEMPFELRNQSHGVEIVDALSAAVLDVDVVYDNYEPSNLSLFDHVFGFFSGVRQRGLQTTEEVLREGSFLTAIGELELDGDTLRMQPSNEGPLFLTTATKSTLIKRFEDAKTTTILKLVVCSTISAILVAFIAKKLYRKRKQEREEAKIRERLDTERRERRARSRPHTLSQDQLCVVCSTNPKEIILLPCGHVCLCEDCAQKISVTCPVCRGSIVSKAAAFIA
MAPPIT interaction score [6]: 5.68 (active)

B7: eIF3m (protein)
chain: MTSHPVFIDLSLDEQVQELRKYFKKLGAEISSEKSNKGVEDDLHKIIGVCDVCFKDGEPSQIDGILNSIVSIMITIPLDRGENIVLAYCEKMTKAPNLPLGKVCLQSLWRLFNNLDTASPLRYHVYYHLVQVAKQCEQVLEVFSGVDQLKSQFANCPPSSEQMQKLYRLLHDVTKDTNLELSSKVMIELLGTYTADNACVAREDAMKCIVTALADPNTFLLDPLLSLKPVRFLEGDLIHDLLSIFVSEKLPAYVQFYEDHREFVNSQGLNHEQNMKKMRLLTFMQLAESSPEMTFETLTKELQINEDEVEPFVIEVLKTKLVRARLDQANQKVHISSTMHRTFGAPQWEQLRDLLQAWKENLSTVREGLTSVSSAQLDLARSQKLIH
MAPPIT interaction score [7]: 5.38 (active)

B8: mbo (protein)
chain: MSLTDVLELNKTELFAKIRNGLPVVQRTQNLLDCKDDLLFAWHAKDSCLLVRNWRSSLAAKVNIQFQTLIPSSLVSLEVDRVLASNEGSLVALSGPRGVVIMELPRRWGPDGYYKDGKPVITCRTFGLDTQLFLKNPHLEVRQVRWHPHSVSDSTLLVLLNNNTIRVYNHSKLRHVWQVGPPVLRSGANNSLCDFGELAVDFDIAPAAKPRVTEPETAGNNETTLDKSNKTLVAAKSLPKQERIEWPMVVLRENGNIYILMTGVDSENTRLQGPVTITPQAHDNYGLESCALMIIPSLPPTIVIAESNGKLHHALLMEAEATEHSFNEVDDSVLIEPAEYVVHVLETVELELGISAPATGKEGGNCPIYLKRDLINELRYFAYHNAGLHAVTVSFIAELQRYLESESDEDRLELAVSASAEYILCTKFDSSETVNAVFGLALLQIPAGIVLLLGSGQVISLKLVIDAQLLVTPNENKPVDSEVSQQESGPPFVDTIKSLLQRSVNQPILADKLSSPSAQESFELLNQAIEVLREQYLKRHDLVRAAFTRHINQIQLKKEQQLQEIQDLEQERELISERAHKLAERFEEISYNQELLVRKCNALMQRANASLPNSVIAEREFSQEVIRLNKVTQSLAAGLETAKKTFNKQRYHIAQSQEDLKKNAYELPEKQHRTITEILTQLTGEIDRQITDVKRINKIVGI
MAPPIT interaction score [8]: 0.0885

B9: Nop17l (protein)
chain: MSASRSRNKQSKLCDDERLDISRDEFNRFQEAFGKEEFRKLFFDYVDEIQDPENRKIYESEITQLEKERGVEVRFIHPKPGFVIKTALDGELKCFINIASCEEIQRPKNEVATDPSSGSRGLSWSIPMAQTTSRDDFDAKNNHCKVFDVVFHPDALHLAMRNKQFRQCLIDTALDAIEREYKVSLDRANLKFPKLDYKGIPRPTVIRKMADNPTAEEQEPHPLAHMFPTKPPAPGKQEPRVLPMKTKPSPVPEFTVPRYTIKHSHDVDLSEYTDELDAKLHVTVPRSLVVEIELPLLRSTAECQLDVTSKSIYLFSERQGAKYRLKLDLPFIVDDKAGRARFDTDMRRLSITLPVVRKSIQEQAQMHETLRHFSREDSGVELHSNSESPVEEDPDGELSDSKADISETSSPSVAPANSPFLKSSVHYQLPSKFDCNVLDNVMAFVLHVPNVQPDSIEQLREQRSLHLKFATIGSGYYPTHYAFYVELSAEHEDSSIESAEAEAWDNNVVLKLCLNSQSETPASYLAGLDATELKEYPVHGQYHVKSKGKVNAKKDNAPLDVKFERNQEGHALKVTIRPGTKEEEEDKENQDQEPESDQQQQQQVQNKKPGKKQRKKNKKERSLSESACADMILQEPLAKTNELQPRATFKLPPQRKQRSYSECNDSTGRSHRGILKRFSRYGPRPSMSDSWSSIDDSSSYSCSVDASGTSLFSQSFGGIPEEDRSDAGLSESCKKTVRFNDHIMKQVFRLDSSILGQRKKNQKRRDLKLRAQQRRLSEGDSVDYEETRGSALKQEENPSRNCNDSGLDLTGAAGAHSNNNESDAKNTMMFEMDD
MAPPIT interaction score ([9]; MAPPIT configuration: N-C): 3.31
MAPPIT interaction score ([9]; MAPPIT configuration: N-N): 0.884

B10: Slh (protein)
chain: MLTLRERQINAIKQMLNLNSQQPKALAAEPVWKILIYDRVGQDIISPIISIKELRELGVTLHVQLHSDRDSIPDVPAIYFCLPTDENLDRIQQDFSSGLYDVYHLNFLAPITRSKIENLAAAALHAGCVANIHRVYDQYVNFISLEDDFFILKHQQSDQLSYYAINRANTRDEEMEALMDSIVDSLFALFVTLGNVPIIRCPRNSAAEMVARKLEKKLRENLWDARANLFHMDATQAGGGVFSFQRPVLLLLDRNMDLATPLHHTWSYQALVHDVLDLGLNLVYVEDETASAGARKKPKACDLDRNDRFWMTHKGSPFPTVAEAIQEELESYRNSEEEIKRLKTSMGIEGESDIAFSLVNDTTARLTNAVNSLPQLMEKKRLIDMHTKIATAILNFIKARRLDSFFEIEEKVMSKQTLDRPLLDLLRDGEFGQAEDKLRLYIIYFICAQQLPESEQERLKEALQAAGCDLTALAYVQRWKGIMNRSPSISQATQYEGGGTKTVSMFTKLVSQGSSFVMEGVKNLVVKRHNLPVTKITEQVMECRSNAETDDYLYLDPKLLKGGEVLPKNRAPFQDAVVFMVGGGNYIEYQNLVDFIKQKQTSNVQRRIIYGASTLTNARQFLKELSALGGEIQSPTATS
MAPPIT interaction score [10]: -0.252

B11: Arl8 (protein)
chain: MLALINRILEWFKSIFWKEEMELTLVGLQFSGKTTFVNVIASGQFAEDMIPTVGFNMRKITRGNVTIKVWDIGGQPRFRSMWERYCRGVNAIVYMVDAADLDKLEASRNELHSLLDKPQLAGIPVLVLGNKRDLPGALDETGLIERMNLSSIQDREICCYSISCKEKDNIDITLQWLIQHSKSQSR
MAPPIT interaction score [11]: 3.21

B12: Patj (protein)
chain: MHLSADISSALQQIEAVKKGIDESDDPKLQMQTAESLSTILGILQDPVFRTIVHVQDSLSELNAQLAQHPSMLPNDFDIDVAGNLVLSLNGGEVMYDFDEQRSSSHSHSAPGSPDKSGGVGEEPRPQSQNSKGAGVADLYATDYAQIQAIELVNDGTGLGFGIIGARNSGVIVKTILPGGVADKDGRLRSGDHILQIGDVNLHEMVSEQVAAVLRQSGTHVRLVVARPVEQSVPTPQYALEPGTAVVPTRVLVDPAELERYLISTGYPEIFGESSTASTPQTTTEDDRFVYRGETSMLIDPNIDLEELLALPETEKLQVELKKDANGLGITIAGYVCEKEELSGIFVKSVSPGSAADLSGRIRVNDRIIEVDGQSLQGYSNHQAVELLKKSGQVVNLRLERYLRGPKFEQLQQAIAANDKLPSSAPGTPSRAPMPTPVATTSSATTTPSRSITRELEEEALPAPEAFMTTPPSVTTMTTTTLSSFGAGKQLVAVRDSLDGSTKIIPTEVVPLADKTEAKNSGVITRHKYYTDPELSDDAETEIIRKWQKIVGSDVEVIVAQIKKFAVGGLGISLEGTVDVEGGREVRPHHYIRSILPDGPVGVNGVLRSGDELLEVNGERLLGMNHLEVVAILKELPLDVRMVCGRNRNSSLLPFSDDTLKKLSNNFENLLPATDRLVKAKSDGSLATAGSVADGDSVAAAAASFSKLKSRSLEPLTGLAMWSSQPQIIELVKGDRGLGFSILDYQDPLDPNDTLIVIRSLVPGGVAQLDGRLIPGDRLLFVNSINLENASLDQAVQALKGASKGVVRIGVAKPLPMTDNSLKACSNASTTSEETLDAQPSPPALPTVAPPAMPPSASMGAEPDLIPDWRN
MAPPIT interaction score [12]: 2.4
